The campaign covered roughly 5,500 compounds. About 2,000 (36%) were called active. About 18% were inconclusive and are not listed. Rule as the data show it: active = normalized growth mostly below about 0.91 (no sharp cut-off); inconclusive = no clear call, values can overlap the other calls; inactive = mostly above about 0.92. The list shows a part of the results.
Assay: chemical genetic growth profiling, strain panel (AID 1159580);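 also: tested at 20 µM; growth read once vehicle control cultures reached saturation at 30 °C; 1 = growth at the plate median or of vehicle wells; lower values mean less growth of the strain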
Conditions: growth OD

Measured: normalized growth

OCc1ccccc1O
inactive: S. cerevisiae deletion strains, locus YKL068W, active compounds read low 0.994 | S. cerevisiae deletion strains, locus YKL085W, strain MDH1 (second series), active compounds read low 0.992 | S. cerevisiae deletion strains, locus YKL085W, strain MDH1, active compounds read low 0.992 | S. cerevisiae deletion strains, locus YKL160W, strain elf1, active compounds read low 1.04 | S. cerevisiae deletion strains, locus YKL190W, strain CNB1, active compounds read low 1.01 | S. cerevisiae deletion strains, locus YKR001C, strain vps1, active compounds read low 0.989 | S. cerevisiae deletion strains, locus YKR026C, strain gcn3, active compounds read low 1.02 | S. cerevisiae deletion strains, locus YKR091W, strain srl3, active compounds read low 1.01 | S. cerevisiae deletion strains, locus YLL001W, strain dnm1, active compounds read low 1.01 | S. cerevisiae deletion strains, locus YLL026W, active compounds read low 1 | S. cerevisiae deletion strains, locus YLL041C, strain sdh2, active compounds read low 1.01 | S. cerevisiae deletion strains, locus YLR027C, strain aat2, active compounds read low 1.02 | S. cerevisiae deletion strains, locus YLR039C, strain RIC1, active compounds read low 0.988 | S. cerevisiae deletion strains, locus YLR058C, strain SHM2, active compounds read low 1.02 | S. cerevisiae deletion strains, locus YLR102C, strain apc9, active compounds read low 0.981 | S. cerevisiae deletion strains, locus YLR113W, strain HOG1, active compounds read low 1.03 | S. cerevisiae deletion strains, locus YLR221C, strain rsa3, active compounds read low 1.02 | S. cerevisiae deletion strains, locus YLR258W, strain gsy2, active compounds read low 1.02 | S. cerevisiae deletion strains, locus YLR262C, strain YPT6 (second series), active compounds read low 1.06 | S. cerevisiae deletion strains, locus YLR262C, strain YPT6, active compounds read low 1.04 | S. cerevisiae deletion strains, locus YLR268W, strain sec22, active compounds read low 0.969 | S. cerevisiae deletion strains, locus YLR320W, strain mms22, active compounds read low 1.02 | S. cerevisiae deletion strains, locus YLR330W, strain CHS5, active compounds read low 1.01 | S. cerevisiae deletion strains, locus YLR342W, strain FKS1 (second series), active compounds read low 1.01 | S. cerevisiae deletion strains, locus YLR342W, strain FKS1, active compounds read low 1.03 | S. cerevisiae deletion strains, locus YLR357W, strain rsc2, active compounds read low 1.08 | S. cerevisiae deletion strains, locus YLR370C, strain arc18, active compounds read low 1.01 | S. cerevisiae deletion strains, locus YLR371W, strain rom2, active compounds read low 0.989 | S. cerevisiae deletion strains, locus YLR384C, strain iki3, active compounds read low 1.01 | S. cerevisiae deletion strains, locus YLR418C, strain cdc73, active compounds read low 0.962 | S. cerevisiae deletion strains, locus YML016C, strain PPZ1, active compounds read low 1.02 | S. cerevisiae deletion strains, locus YML032C, strain rad52, active compounds read low 0.979 | S. cerevisiae deletion strains, locus YML120C, strain ndi1, active compounds read low 1.01 | S. cerevisiae deletion strains, locus YML124C, strain tub3, active compounds read low 0.997 | S. cerevisiae deletion strains, locus YMR058W, strain fet3, active compounds read low 1.02 | S. cerevisiae deletion strains, locus YMR078C, strain ctf18, active compounds read low 0.993 | S. cerevisiae deletion strains, locus YMR125W, strain sto1, active compounds read low 1.01 | S. cerevisiae deletion strains, locus YMR129W, active compounds read low 1.03 | S. cerevisiae deletion strains, locus YMR205C, strain PFK2, active compounds read low 1.03 | S. cerevisiae deletion strains, locus YMR223W, strain ubp8, active compounds read low 0.994 | S. cerevisiae deletion strains, locus YMR231W, strain pep5, active compounds read low 1.01 | S. cerevisiae deletion strains, locus YMR263W, strain SAP30, active compounds read low 1.02 | S. cerevisiae deletion strains, locus YMR307W, strain GAS1, active compounds read low 1.01 | S. cerevisiae deletion strains, locus YNL067W, strain RPL9B, active compounds read low 1.01 | S. cerevisiae deletion strains, locus YNL071W, strain lat1, active compounds read low 1.04 | S. cerevisiae deletion strains, locus YNL128W, strain TEP1, active compounds read low 1.02 | S. cerevisiae deletion strains, locus YNL153C, strain GIM3, active compounds read low 1.01 | S. cerevisiae deletion strains, locus YNL183C, strain NPR1, active compounds read low 1 | S. cerevisiae deletion strains, locus YNL209W, strain ssb2, active compounds read low 1.02 | S. cerevisiae deletion strains, locus YNL233W, strain BNI4, active compounds read low 1.01 | S. cerevisiae deletion strains, locus YNL248C, strain rpa49, active compounds read low 1.04 | S. cerevisiae deletion strains, locus YNL250W, strain rad50, active compounds read low 0.986 | S. cerevisiae deletion strains, locus YNL271C, strain bni1, active compounds read low 0.98 | S. cerevisiae deletion strains, locus YNL298W, strain CLA4, active compounds read low 0.981 | S. cerevisiae deletion strains, locus YNL307C, strain MCK1, active compounds read low 0.989 | S. cerevisiae deletion strains, locus YNL322C, strain KRE1 (second series), active compounds read low 1.03 | S. cerevisiae deletion strains, locus YNL322C, strain KRE1, active compounds read low 1.01 | S. cerevisiae deletion strains, locus YNR049C, strain mso1, active compounds read low 1.02 | S. cerevisiae deletion strains, locus YNR052C, strain pop2, active compounds read low 0.989 | S. cerevisiae deletion strains, locus YOL006C, strain TOP1, active compounds read low 1.06 | S. cerevisiae deletion strains, locus YOL012C, strain htz1 0.829 | S. cerevisiae deletion strains, locus YOL147C, strain pex11, active compounds read low 0.985 | S. cerevisiae deletion strains, locus YOR001W, strain rrp6, active compounds read low 1.03 | S. cerevisiae deletion strains, locus YOR061W, strain CKA2, active compounds read low 1.02 | S. cerevisiae deletion strains, locus YOR069W, strain VPS5, active compounds read low 1.01 | S. cerevisiae deletion strains, locus YOR070C, strain gyp1, active compounds read low 1.03 | S. cerevisiae deletion strains, locus YOR080W, strain dia2, active compounds read low 1.02 | S. cerevisiae deletion strains, locus YOR083W, strain WHI5, active compounds read low 1.02 | S. cerevisiae deletion strains, locus YOR106W, strain vam3, active compounds read low 1.01 | S. cerevisiae deletion strains, locus YOR136W, strain idh2, active compounds read low 0.992 | S. cerevisiae deletion strains, locus YOR144C, strain elg1, active compounds read low 0.991 | S. cerevisiae deletion strains, locus YOR184W, strain ser1, active compounds read low 0.984 | S. cerevisiae deletion strains, locus YOR231W, strain MKK1, active compounds read low 1.03 | S. cerevisiae deletion strains, locus YOR265W, strain rbl2, active compounds read low 1 | S. cerevisiae deletion strains, locus YOR270C, strain vph1, active compounds read low 1.03 | S. cerevisiae deletion strains, locus YOR290C, strain snf2, active compounds read low 1.01 | S. cerevisiae deletion strains, locus YOR316C, strain cot1, active compounds read low 0.996 | S. cerevisiae deletion strains, locus YPL051W, strain arl3, active compounds read low 1.03 | S. cerevisiae deletion strains, locus YPL078C, strain atp4, active compounds read low 1.02 | S. cerevisiae deletion strains, locus YPL106C, strain sse1, active compounds read low 1.07 | S. cerevisiae deletion strains, locus YPL240C, strain hsp82, active compounds read low 1.01 | S. cerevisiae deletion strains, locus YPL241C, strain CIN2, active compounds read low 1.01 | S. cerevisiae deletion strains, locus YPL256C, strain CLN2, active compounds read low 1.07 | S. cerevisiae deletion strains, locus YPR119W, strain clb2, active compounds read low 0.986 | S. cerevisiae deletion strains, locus YPR141C, strain kar3, active compounds read low 0.992 | S. cerevisiae deletion strains, locus YPR163C, strain tif3, active compounds read low 0.994 | S. cerevisiae deletion strains, locus YPR167C, strain met16, active compounds read low 0.989 | S. cerevisiae deletion strains, strain wtn01, active compounds read low 0.973 | S. cerevisiae strains, strain wild type, active compounds read low 1.01

Reference: PubChem BioAssay AID1159580 (chemical genetic matrix, 2015)
